PubChem BioAssay (NCATS)
Records with an inconclusive call do not appear. Calls of active or inactive are those of the source. Unless noted, calls follow the shape of the full dose curve.

What was measured:
[1] = qHTS profiling of the MIPE4 collection as inhibitors of Plasmodium falciparum (3D7) proliferation (AID 743344; call rule not given here); conditions: P. falciparum 3D7 in erythrocytes, SYBR Green DNA fluorescence, 72 h; at 28.5 µM unless noted
Summary of the method: (§1)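 Parasite DNA was quantified by SYBR Green I fluorescence (ex 485, em 535 nm) after overnight lysis in saponin/Triton buffer at room temperature. Cultures at 0.3% parasitemia and 2.5% hematocrit were first exposed to compound for 72 h at 37 C; signals were normalised to artemisinin (0.29 uM) and vehicle wells.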

[2] = qHTS profiling of the MIPE4 collection as inhibitors of Plasmodium falciparum (DD2) proliferation (Rep 2) (AID 743346; call rule not given here); conditions: P. falciparum Dd2 in erythrocytes, SYBR Green DNA, 72 h; at 28.5 µM unless noted
Summary of the method: as §1

[3] = qHTS profiling of the MIPE4 collection as inhibitors of Plasmodium falciparum (HB3) proliferation (AID 743347; call rule not given here); conditions: P. falciparum HB3 in erythrocytes, SYBR Green DNA, 72 h; at 28.5 µM unless noted
Summary of the method: as §1

[4] = qHTS for Inhibitors of the Functional Ribonucleoprotein Complex (vRNP) of Lassa (LASV) Arenavirus: LASV Primary Screen - GLuc reporter signal (AID 1347082; calls by dose curve; tested in HEK293 reporter line; also: nearly all actives have a fitted effect of over 60% in size; also: potency is read from the fitted curve at half-maximal effect)
[5] = qHTS for Inhibitors of the Functional Ribonucleoprotein Complex (vRNP) of Lassa (LASV) Arenavirus: Viability assay - alamar blue signal for LASV Primary Screen (AID 1347083; calls by dose curve; tested in HEK293 reporter line; also: nearly all actives have a fitted effect of over 80% in size; also: potency is read from the fitted curve at half-maximal effect)
[6] = qHTS for Inhibitors of the Functional Ribonucleoprotein Complex (vRNP) of Lymphocytic Choriomeningitis Arenaviruses (LCMV): Viability assay - alamar blue signal for LCMV Primary Screen (AID 1347085; calls by dose curve; tested in HEK293 reporter line; also: nearly all actives have a fitted effect of over 80% in size; also: potency is read from the fitted curve at half-maximal effect)
[7] = molecular target: Nucleoprotein (Lymphocytic choriomeningitis virus (strain Armstrong)) (UniProt P09992); experiment: qHTS for Inhibitors of the Functional Ribonucleoprotein Complex (vRNP) of Lymphocytic Choriomeningitis Arenaviruses (LCMV): LCMV Primary Screen - GLuc reporter signal (AID 1347086); also: nearly all actives have a fitted effect of over 70% in size; also: potency is read from the fitted curve at half-maximal effect
Chain of Nucleoprotein (Lymphocytic choriomeningitis virus (strain Armstrong)) (P09992 whole entry, looked up): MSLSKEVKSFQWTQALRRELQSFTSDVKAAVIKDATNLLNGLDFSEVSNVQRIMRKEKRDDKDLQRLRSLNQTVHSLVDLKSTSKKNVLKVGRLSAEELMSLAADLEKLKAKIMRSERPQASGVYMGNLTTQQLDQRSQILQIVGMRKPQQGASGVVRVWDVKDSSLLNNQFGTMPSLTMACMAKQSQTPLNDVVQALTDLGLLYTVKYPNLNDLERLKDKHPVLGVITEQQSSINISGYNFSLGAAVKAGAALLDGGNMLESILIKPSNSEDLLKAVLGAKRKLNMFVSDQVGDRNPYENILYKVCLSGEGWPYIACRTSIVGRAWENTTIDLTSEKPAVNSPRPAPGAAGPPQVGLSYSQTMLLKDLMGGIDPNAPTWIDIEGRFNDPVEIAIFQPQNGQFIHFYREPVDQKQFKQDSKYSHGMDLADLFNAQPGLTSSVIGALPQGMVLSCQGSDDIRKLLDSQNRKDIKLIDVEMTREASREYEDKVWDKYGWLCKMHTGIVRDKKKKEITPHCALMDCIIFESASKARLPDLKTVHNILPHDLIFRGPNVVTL

[8] = Confirmatory qHTS to identify inhibitors of SARS-CoV-2 cell entry (AID 1645844); also: potency is read from the fitted curve at half-maximal effect; nearly all actives have a fitted effect of over 45% in size
Summary of the method: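 Luminescence entry read-out after 48 h: spike-pseudotyped MLV particles (Wuhan-Hu-1, 19-aa C-terminal truncation) added to compound-pretreated (1 h) HEK293-ACE2 cells; Data were normalised to bald PP and spike PP wells.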

[9] = Cytotoxicity counterscreen for inhibitors of SARS-CoV-2 cell entry (AID 1645845); also: nearly all actives have a fitted effect of over 50% in size
Summary of the method: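 ATP-content luminescence (ATPLite 1step, 15 min RT) read after 48 h compound exposure of Expi293F cells stably expressing human ACE2; normalized to cells-only wells and media-only wells.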

[10] = Primary qHTS to identify inhibitors of SARS-CoV-2 cell entry (AID 1645846); conditions: activity change, negative = inhibition: at 57.1 µM (top of the series) unless noted; also: nearly all actives have a fitted effect of over 45% in size
Summary of the method: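 Using luciferase-reporting pseudoviruses carrying Wuhan-Hu-1 spike, the screen tracks entry into stably ACE2-expressing cells over 48 hr. Activity is expressed relative to spike particles versus particles lacking any fusion protein.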

[11] = VSVG counterscreen qHTS to identify inhibitors of SARS-CoV-2 cell entry (AID 1645847); also: potency is read from the fitted curve at half-maximal effect; nearly all actives have a fitted effect of over 65% in size
Summary of the method: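 Entry of VSV-G pseudotyped particles into human ACE2-expressing HEK293 cells was measured by luciferase luminescence 48 h after infection, with compound added 1 h beforehand.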

CN1C(=O)C[C@H](C(=O)N[C@@H](Cc2cnc[nH]2)C(=O)N2CCC[C@@H]2C(N)=O)NC1=O
70.2%: parasite growth, % of control (lower = inhibition) [2]
86%: parasite growth, % of DMSO control [1]
48.7%: growth, % of control [3]
active: Potency [8] 19.2 µM | Potency [11] 0.961 µM
inactive: Potency [4] | Potency [5] | Potency [6] | Potency [7] | Potency [9] | Potency [10]

COC(=O)C1C2CC3c4[nH]c5cc(OC)ccc5c4CCN3CC2CC(OC(=O)c2cc(OC)c(OC)c(OC)c2)C1OC (centres undefined)
inactive: Potency [4] | Potency [5] | Potency [6] | Potency [7] | Potency [9]

CC[C@@H]([C@H](C)O)n1ncn(-c2ccc(N3CCN(c4ccc(OCC5CO[C@@](Cn6cncn6)(c6ccc(F)cc6F)C5)cc4)CC3)cc2)c1=O (some centres undefined)
inactive: Potency [4] | Potency [5] | Potency [6] | Potency [7] | Potency [9]

COc1cc2nccc(Oc3ccc(NC(=O)Nc4ccc(F)cc4F)c(F)c3)c2cc1OC
inactive: Potency [4] | Potency [5] | Potency [6] | Potency [7] | Potency [9]

Cn1cc(-c2ccc3ncc(Cc4ccc5ncccc5c4)n3n2)cn1
inactive: Potency [4] | Potency [5] | Potency [6] | Potency [7] | Potency [9] | Potency [10]

C=C[C@@H]1CN2CCC1C[C@H]2[C@H](O)c1ccnc2ccc(OC)cc12 (some centres undefined)
-48.9%: activity change, negative = inhibition [10]
inactive: Potency [4] | Potency [5] | Potency [6] | Potency [7] | Potency [9]

CC(C)(C)OC(=O)N[C@H]1CCCCCC=C[C@@H]2C[C@@]2(C(=O)NS(=O)(=O)C2CC2)NC(=O)[C@@H]2C[C@@H](OC(=O)N3Cc4cccc(F)c4C3)CN2C1=O
inactive: Potency [4] | Potency [5] | Potency [6] | Potency [7] | Potency [9]

c1cc(-c2sc(-c3ccncc3)c(-c3ccncc3)c2-c2ccncc2)ccn1
inactive: Potency [4] | Potency [5] | Potency [6] | Potency [7] | Potency [9] | Potency [10]

CNC(=O)c1nn(C)c2c1C(C)(C)Cc1cnc(Nc3ccc(N4CCN(C)CC4)cc3)nc1-2
active: Potency [4] 3.43 µM | Potency [5] 1.09 µM | Potency [6] 3.85 µM | Potency [7] 3.06 µM | Potency [8] 3.04 µM | Potency [11] 4.82 µM

CN(C[C@@H]1COCCO1)S(=O)(=O)Nc1ccc2ccc3ncc(-c4cnn(C)c4)cc3c(=O)c2c1
inactive: Potency [4] | Potency [5] | Potency [6] | Potency [7] | Potency [9]

Cc1c(CN2CCN(S(C)(=O)=O)CC2)sc2c(N3CCOCC3)nc(-c3cnc(N)nc3)nc12
active: Potency [4] 0.0863 µM | Potency [5] 0.0432 µM | Potency [6] 0.122 µM | Potency [7] 0.0968 µM | Potency [8] 0.215 µM | Potency [11] 1.21 µM

O=c1cc(-c2ccccc2)oc2cc(O)cc(O)c12
inactive: Potency [4] | Potency [5] | Potency [6] | Potency [7] | Potency [9] | Potency [10]

COc1cccc2c(NCc3ccccc3)nc(-n3c(N)nc4ccccc43)nc12
inactive: Potency [4] | Potency [5] | Potency [6] | Potency [7] | Potency [9]

CCn1cc(-c2ccnc3[nH]c(-c4cccc(CN(C)C)c4)cc23)c(-c2ccc(NC(=O)N(C)C)cc2)n1
active: Potency [4] 13.7 µM | Potency [5] 4.85 µM | Potency [6] 2.43 µM | Potency [7] 3.43 µM
inactive: Potency [9]

CC(C)c1cc(C(C)C)c(CC(=O)NS(=O)(=O)Oc2c(C(C)C)cccc2C(C)C)c(C(C)C)c1
inactive: Potency [4] | Potency [5] | Potency [6] | Potency [7] | Potency [9]

CC[C@H](C)n1cc(C)c2c(C(=O)NCc3c(C)cc(C)[nH]c3=O)cc(-c3ccc(N4CCNCC4)nc3)cc21
inactive: Potency [4] | Potency [5] | Potency [6] | Potency [7] | Potency [9]

O=c1oc2cc(O)ccc2s1
inactive: Potency [4] | Potency [5] | Potency [6] | Potency [7] | Potency [9]
-12.6%: activity change, negative = inhibition [10]

CC[C@@]1([C@@H]2O[C@@H]([C@H]3O[C@@](O)(CO)[C@H](C)C[C@H]3C)C[C@H]2C)CC[C@H]([C@]2(C)CC[C@]3(C[C@H](O)[C@@H](C)[C@@H]([C@@H](C)[C@@H](OC)[C@H](C)C(=O)O)O3)O2)O1
active: Potency [4] 0.376 µM | Potency [5] 3.35 µM | Potency [6] 4.21 µM | Potency [7] 1.06 µM
inactive: Potency [9]

O=C(NCc1ccncc1)C12C[C@H]3C[C@@H](C1)CC(c1ccc(Cl)cc1)(C3)C2
inactive: Potency [4] | Potency [5] | Potency [6] | Potency [7] | Potency [9]

C[C@H](NC(=O)[C@@H](O)c1cc(F)cc(F)c1)C(=O)N[C@@H]1C(=O)N(C)c2ccccc2-c2ccccc21
inactive: Potency [4] | Potency [5] | Potency [6] | Potency [7] | Potency [9]

O=C(O)Cc1cccc(OCCCN(Cc2cccc(C(F)(F)F)c2Cl)CC(c2ccccc2)c2ccccc2)c1
inactive: Potency [4] | Potency [5] | Potency [6] | Potency [7] | Potency [9]

CC1CCC(C(=O)N(c2cc(C#CC(C)(C)C)sc2C(=O)O)C2CCC(O)CC2)CC1 (centres undefined)
inactive: Potency [4] | Potency [5] | Potency [6] | Potency [7] | Potency [9]

CCN1CCN(c2ccc(Nc3cc(N(C)C(=O)Nc4c(Cl)c(OC)cc(OC)c4Cl)ncn3)cc2)CC1
inactive: Potency [4] | Potency [5] | Potency [6] | Potency [7] | Potency [9] | Potency [10]

CCCC1OC2C[C@@H]3[C@H]4CCC5=CC(=O)C=C[C@]5(C)[C@H]4C(O)C[C@]3(C)[C@]2(C(=O)CO)O1 (some centres undefined)
inactive: Potency [4] | Potency [5] | Potency [6] | Potency [7] | Potency [9]

O=C(O)c1cc(O)c2c(c1)C(=O)c1cccc(O)c1C2=O
inactive: Potency [4] | Potency [5] | Potency [6] | Potency [7] | Potency [9]

CC(C)(C)OC(=O)CN(Cc1ccc(Cl)cc1)Cc1ccc([N+](=O)[O-])s1
inactive: Potency [4] | Potency [5] | Potency [6] | Potency [7] | Potency [9]
